Test results as given in PubChem BioAssay AID2675 (National Center for Advancing Translational Sciences (NCATS), 2010).
Among all 280,000 compounds or so, about 100 (0.036%) were called active. Not shown: some 11% with an inconclusive outcome. The sample holds actives, similar compounds and a random draw of the others, so the mix is not that of the screen. Calls follow the shape of the dose curve; as a rule, active = well fitted inhibition curve with a large enough effect in the signal ratio, with a control signal flat (not every such curve was filed as active); inconclusive = small, poorly fitted or top-dose-only effect, or effect the other way, or a change in a side signal; inactive = no such curve, though single readings can be large or run the other way; the % refers to the signal ratio.

Target: Muscleblind-like protein 1 (Homo sapiens) (UniProt Q9NR56)
Test: qHTS Assay for Inhibitors of MBNL1-poly(CUG) RNA binding
Settings: TR-FRET MBNL1-His/biotin-(CUG)12 binding, 665/545 ratio; series mostly up to 57.5 µM
Source text: NIH Chemical Genomics Center [NCGC] NIH Molecular Libraries Probe Production Centers Network [MLPCN] MLPCN Grant: R03 MH087421-01 Assay Submitter (PI): Charles Thornton NCGC Assay Overview: Expanded CTG repeats in the 3' untranslated region of the DM protein kinase (DMPK) gene causes type I myotonic dystrophy (DM1). DM1 is a multi-systemic disease with a prevalence of 1/7000. Clinical features include myotonia, progressive muscle weakness and wasting, cardiac arrhythmia, insulin resistance, hypersomnolence, cataracts, and other symptoms. The pathogenic effect of expanded CTG repeats stems from deleterious effects of the mutant transcript. CUGexp mRNA accumulates in nuclear foci and sequesters proteins of the muscleblind family, of which MBNL1 is the most common family member in skeletal muscles. The binding interaction between MBNL1 and CUGexp tracts leads to deregulation of alternative splicing and is therefore a key molecular step in the pathogenesis of DM1. To target this binding interaction, we optimized a protein-RNA binding assay in 1536-well format for identification of small molecule inhibitors of biotinylated (CUG)12 and his-tagged MBNL1 binding. Protein-RNA complex of MBNL1-His and Biotin-(CUG)12 captures the detection reagents terbium-labeled anti-His antibody and streptavidin conjugated XL665. This brings the terbium label within close proximity to XL665 to allow time-resolved fluorescence resonance energy transfer (TR-FRET). Inhibitors of MBNL1-(CUG)12 binding will disrupt TR-FRET.
NCGC Assay Protocol Summary: This is a TR-FRET binding assay with MBNL1-His and Biotin-(CUG)12 RNA. The assay uses a ratiometric measurement. In the presence of MBNL1-(CUG)12 complex, the excitation energy is transferred to the XL665 acceptor label, causing emission at 665nm, while the 545nm donor signal […]. Data were normalized to the controls for basal activity (buffer only) and 100% activity (with MBNL1-(CUG)12). […] The final titration was 92 nM to 58 uM. (3) Add 1 ul of terbium labeled anti-His antibody (0.055 ng/ul final concentration) (4) Add 1 ul of streptavidin-XL665 (5 nM final concentration) (5) Incubate 60 min at room temperature (6) Detect the assay plate in a EnVision plate reader (PerkinElmer) with Ex=340 nm, Em1=665 nm and Em2=545 nm. Keywords: mytonic dystrophy type I, DM1, muscleblind like 1, MBNL1, CUG expansion, protein-RNA binding inhibitor, high throughput screening, MLSMR, MLSCN, NIH Roadmap, qHTS and NCGC
% is scaled to controls: 0 for no effect and ±100 for the full control effect.

Sequence of Muscleblind-like protein 1 (Homo sapiens) (Q9NR56 whole entry, looked up): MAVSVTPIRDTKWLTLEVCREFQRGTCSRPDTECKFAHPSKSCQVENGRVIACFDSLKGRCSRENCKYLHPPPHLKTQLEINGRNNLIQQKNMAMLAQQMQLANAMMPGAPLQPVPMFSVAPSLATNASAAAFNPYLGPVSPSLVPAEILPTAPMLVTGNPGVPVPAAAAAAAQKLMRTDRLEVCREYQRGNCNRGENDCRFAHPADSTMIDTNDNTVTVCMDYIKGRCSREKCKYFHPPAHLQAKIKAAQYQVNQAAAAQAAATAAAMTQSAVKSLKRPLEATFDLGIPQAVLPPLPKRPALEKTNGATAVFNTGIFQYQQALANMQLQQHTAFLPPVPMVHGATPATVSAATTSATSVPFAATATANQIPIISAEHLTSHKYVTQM

Activity change, negative = inhibition, inactive:
COc1ccc2[nH]c(=O)c(CN(Cc3cccnc3)S(=O)(=O)c3ccccc3F)cc2c1
CCc1ccc(OCC(=O)NCC(c2ccc(Cl)cc2)N2CCCCC2)cc1 (stereo unspecified)
CCOC(=O)N1CCC(N2Cc3cccc(C(=O)Nc4c(C)cccc4CC)c3C2=O)CC1
Cc1ccc(Cn2c(=N)c(S(=O)(=O)c3ccc(C)cc3)cc3c(=O)n4ccccc4nc32)cc1
CCOc1c(OC)cccc1C(=O)NCC1(c2ccccc2)CCCC1
Cc1[nH]c(C)c(S(=O)(=O)N2CCN(c3cccc(C(F)(F)F)c3)CC2)c1C(=O)N1CCCCC1
CC(C)(C)c1ccc(C(=O)N2CCN(CCNC(=O)C(=O)Nc3ccc(F)cc3)CC2)cc1
CCN1CCN(c2sc(S(C)(=O)=O)nc2S(=O)(=O)c2ccc(Cl)cc2)CC1
COC(=O)c1cc(S(=O)(=O)Nc2ccc(C)c(F)c2)c[nH]1
Cc1cccc(C(=O)N2CCCC(Nc3ccc(C(C)C)cc3)C2)n1 (stereo unspecified)
O=C(CNc1cccc(S(=O)(=O)N2CCCCC2)c1)Nc1ccccc1F
Cc1c(C(=O)NCC(c2ccco2)N2CCCC2)oc2ccc(Cl)cc12 (stereo unspecified)
CCn1cc(CN2CCN(CC(C)(C)C)C(CCO)C2)c2ccccc21 (stereo unspecified)
CCN(CC(=O)Nc1ccc(C)c(S(=O)(=O)N(C)C)c1)Cc1ccccc1
O=C1OC2(CCCCC2)CC2=C1C1O[C@](c3ccsc3)(Cc3ccccc31)O2 -2.14% [at 11.5 µM]
Cc1c(C)c2ccc(OCC(=O)N3CCN(c4cccc(Cl)c4)CC3)cc2oc1=O
COc1cccc(Cn2cc(/C=N/NC(=O)c3cc(O)cc(O)c3)c3ccccc32)c1
COc1ccc(N2CCN(C(=O)Cn3cnc4sc(C)c(S(=O)(=O)N5CCOCC5)c4c3=O)CC2)cc1
CCn1c(=S)sc2c(=O)n(CC(=O)Nc3cccc(Br)c3)c(C)nc21
CCOc1ccc(NC(=O)C2CCN(C(=O)N3CCOc4ccccc43)CC2)cc1
CNC(=O)c1sc(Nc2ccc(OCc3ccccc3)cc2)nc1C
CC1CCCN(CCCNC(=O)CN2C(=O)COc3ccc(S(=O)(=O)N4CCOCC4)cc32)C1 (stereo unspecified)
CC(C)c1ccc(NC(=O)C2CCCN(S(=O)(=O)c3cccnc3)C2)cc1 (stereo unspecified)
FC(F)(F)c1nnc2c3ccccc3c(Cl)nn12
O=C(Nc1ccc(F)cc1)c1ccc(S(=O)(=O)NCc2cccnc2)cc1
Cc1[nH]c(C)c(S(=O)(=O)N2CCN(c3cccc(C(F)(F)F)c3)CC2)c1C(=O)N1CCCC1
O=C(Nc1ccc(Cl)cc1)c1cccc(OC(=S)N2CCOCC2)c1
O=S(=O)(c1cccc(Cn2nnc(-c3ccc(F)cc3)n2)c1)N1CCOCC1
Cc1nc2nc(SCC(=O)Nc3cccc(F)c3)[nH]c2cc1Br
COc1cccc(CNS(=O)(=O)c2ccc3c(c2)CC(C)N3C(C)=O)c1 (stereo unspecified)
C/C(=N\NC(=O)c1ccoc1C)c1ccccc1O
COc1cccc(OCC(O)CNC(=O)c2oc3c(C)c(C)ccc3c2C)c1 (stereo unspecified)
CSc1ccccc1OCc1cc(C(=O)N(C)CCc2c(C)n[nH]c2C)no1
COc1ccc(OC)c(NC(=O)CN(C)CCOc2ccc(Br)cc2)c1
CC(=O)N1CCC(C(=O)OCc2ccc(Cl)cc2)(c2ccccc2)CC1
Cc1ccc(S(=O)(=O)N2CCN=C2SCc2c(F)cccc2Cl)cc1
Cc1ccc(-c2ccc(=O)n(Cc3ccc(F)cc3Cl)n2)cc1
Cc1cc2c(c(=O)n1Cc1ccccc1)C1O[C@](CCCCN3C(=O)c4ccccc4C3=O)(Cc3ccccc31)O2 41.3% [at 11.5 µM]
O=C(c1ccccc1)N1CCC(CC2CC(c3ccc(Cl)cc3)=NO2)(C(=O)NCC2CCCCC2)CC1 (stereo unspecified)
CCOC(=O)C1(CCOC)CCN(Cc2cc3ccccc3s2)CC1
CCC1Sc2ccc(S(=O)(=O)CCC(=O)NCc3cccs3)cc2NC1=O (stereo unspecified)
CN(C)C(=O)CCC(=O)N1CCCCC1C(=O)Nc1ccc(Oc2ccccc2F)cc1 (stereo unspecified)
CS(=O)(=O)N(CC(=O)N1CCOCC1)c1cccc(Cl)c1Cl
COc1cc(C(=O)NCc2ccncc2)cc(Br)c1OCc1ccccc1
COc1ccc(C(=O)NC2CCN(C(=O)Nc3ccc(F)cc3)CC2)cc1
CCCC[C@]12Cc3cc(OC)c(OC)cc3C(O1)C1=C(CC3(CCCCC3)OC1=O)O2 -1.93% [at 11.5 µM]
N#Cc1ccccc1S(=O)(=O)N1CCN(C(=O)c2cc(-c3ccccc3)nn2-c2ccccc2)CC1
COc1ccc(NC(=O)c2cccc3c2C(=O)N(CC2CCCO2)C3)cc1OC (stereo unspecified)
CC1C(=O)Nc2ccc(S(=O)(=O)N3CCN(c4ccccc4F)CC3)cc2NC1=O (stereo unspecified)
Cc1cc(=O)oc2c3c(cc(OCC(=O)NCc4ccccn4)c12)OC(C)(C)CC3
Cc1ccc(-c2noc(C3CCCN(C(=O)c4cccc(Cl)c4)C3)n2)o1 (stereo unspecified)
Cc1ccc(CS(=O)(=O)CCC(=O)NCc2ccc(F)cc2)cc1
COc1ccccc1CCNS(=O)(=O)c1cn(C)nc1C
Cc1sc2ncn(CC(=O)NCCN(C)C)c(=O)c2c1S(=O)(=O)N1CCC(C)CC1
CN(CC(=O)Nc1ccc(F)cc1)C(=O)c1ccc(-c2ccc(Cl)cc2)o1
CCC(CC)c1nnc(NC(=O)C2CCN(C(=O)c3ccco3)CC2)s1
Cc1cc(CN(C)C(=O)c2cc(COc3ccc(C)c(C)c3)on2)n[nH]1
COc1ccc(-c2nc3ccccc3c(=O)n2CCc2ccc(O)cc2)cc1
COc1ccc(-c2cc(C(=O)N3CCN(Cc4ccc5c(c4)OCO5)CC3)on2)cc1OC
O=C(Nc1ccncc1)Nc1ccc(F)cc1
COc1ccc(Oc2cn[nH]c2-c2ccc(OC)cc2O)cc1
